Screening results as filed in PubChem BioAssay.
KKLEB cytotox = reduces viability of KKLEB cystic fibrosis airway cells; KKLEB CF airway cells viability, ATPlite luminescence, overnight; stronger effect = lower value; cells stimulated with P. aeruginosa culture filtrate; AID 602141; activity change (cytotoxicity), % at 5 µM; 360,000 compounds, 0.36% hits;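 active = corrected activity change at or below -50% at 5 µM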
Peg3 promoter = reduces Peg3 promoter-driven luciferase expression in HeLa; HeLa PEG-Prom luciferase reporter, luminescence, overnight; inhibition, % at 20 µM; 360,000 compounds, 1.7% hits; AID 588405;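 active = inhibition of at least 50% at 20 µM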
TWEAK-Fn14 inh = TWEAK-Fn14 signaling inhibition; TWEAK-stimulated Fn14 reporter cells, luciferase luminescence, 8 h; inhibition, % at 10 µM; 360,000 compounds, 2% hits; AID 1159606; in the data active = inhibition above about 50%
CF NFkB inh = cystic fibrosis NF-kB activation inhibition. KKLEB NF-kB-GFP reporter, PAF-induced, GFP fluorescence overnight. 360,000 compounds, 0.86% hits. inhibition, % at 5 µM;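 active = at least 50% inhibition at 5 µM, scaled per plate between neutral and stimulator controls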;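 also: PAF is a Pseudomonas aeruginosa culture filtrate used as stimulus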
HIF-2a inh = HIF-2a inhibition. 786-0 RCC cells HIF-2a reporter, luciferase luminescence, overnight. inhibition, % at 18.8 µM. 360,000 compounds, 0.72% hits;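 active = inhibition of the luminescence signal of 40% or more relative to plate controls, in a single-dose primary screen at 18.75 µM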
TROY NFkB inh = blocks TROY-dependent signaling in reporter cells; Q293 LMP1-TROYcd NF-kB luciferase reporter, 4 h; 360,000 compounds, 0.98% hits; inhibition, % at 10 µM;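 active = compounds whose plate-normalised and pattern-corrected inhibition of the luciferase reporter signal at the single screening dose is 50% or more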
Mdm2-MdmX confirm = confirmation of inhibitors of human Mdm2/MdmX interaction, set 2; shares compounds with HIF-2a inh; SaOS-2 split-luciferase Mdm2/MdmX complementation, luminescence; inhibition, % at 8 µM; 740 compounds, 99% hits; AID 504601;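 active = mean inhibition of the luminescence signal across two replicates at or above 26 percent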
HIF-2a conf = HIF-2a inhibition, single concentration confirmation; shares compounds with HIF-2a inh; 786-0 RCC cells, HIF-2a luciferase reporter luminescence, overnight; inhibition, % at 18.8 µM; 1,800 compounds, 56% hits; AID 651580;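 active = mean inhibition across four replicates of at least 40 percent at the single tested concentration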
HIF-1a cs = HIF-1a inhibition counter-screen for HIF-2a hits | 1,800 compounds, 72% hits | shares compounds with HIF-2a inh | inhibition, % at 18.8 µM | AID 651589 | MiaPaCa-2 HIF-1a luciferase reporter, desferoxamine, overnight;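 active = mean inhibition of the reporter signal across four replicates at the single tested dose of 50% or more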
Numbers stand for hits. Sampled rows, rich in hits. Any-hit rate of the full collection: about 4%.

CN1CCN(c2ncnc3c2ncn3[C@H]2CN(Cc3ccco3)C[C@@H](CO)O2)CC1 was read as KKLEB cytotox inactive, Peg3 promoter inactive, TWEAK-Fn14 inh inactive, CF NFkB inh inactive, HIF-2a inh inactive and TROY NFkB inh inactive.
`Cc1ccc(SCC(=O)Nc2nnc(C(C)(C)C)s2)cc1` gave KKLEB cytotox inactive, Peg3 promoter inactive, TWEAK-Fn14 inh inactive, CF NFkB inh inactive, HIF-2a inh inactive and TROY NFkB inh inactive.
Cc1cc(C)cc(C(=O)NC(=S)Nc2ccc(-c3cc4ccccc4oc3=O)cc2)c1 was read as KKLEB cytotox -57, Peg3 promoter inactive, TWEAK-Fn14 inh inactive, CF NFkB inh 57, HIF-2a inh 82, TROY NFkB inh 57, HIF-2a conf 76 and HIF-1a cs inactive.
For CN(Cc1c(C(=O)N/N=C/c2cccc(O)c2)nnn1-c1nonc1N)C1CCCCC1 the results were KKLEB cytotox inactive, Peg3 promoter inactive, TWEAK-Fn14 inh inactive, CF NFkB inh inactive, HIF-2a inh inactive and TROY NFkB inh inactive.
For CC(C)(C)c1ccc2c(c1)C(c1ccc3c(c1)OCO3)CC(=O)O2 (stereo not drawn) the results were KKLEB cytotox inactive, Peg3 promoter inactive, TWEAK-Fn14 inh inactive, CF NFkB inh inactive, HIF-2a inh inactive and TROY NFkB inh inactive.
Screening Cc1ccoc1C(=O)Nc1ccc(CC(=O)O)cc1 returned KKLEB cytotox inactive, Peg3 promoter inactive, TWEAK-Fn14 inh 76, CF NFkB inh inactive, HIF-2a inh 88, TROY NFkB inh inactive, HIF-2a conf 94 and HIF-1a cs 51.
CCOC(=O)c1ccc(-c2ccc(N3C(c4ccsc4)=Cc4ccc(F)cc4C3c3c[nH]c4ccc(C#N)cc34)cc2)cc1F (stereo not drawn) was read as TWEAK-Fn14 inh 53.5, HIF-2a inh 70.9, TROY NFkB inh inactive, HIF-2a conf 46.6 and HIF-1a cs inactive.
Cc1cc(/C=C2/C(=N)N3C(c4ccccc4)=CSC3=NC2=O)c(C)n1-c1ccccc1 was read as KKLEB cytotox inactive, Peg3 promoter inactive, TWEAK-Fn14 inh inactive, CF NFkB inh inactive, HIF-2a inh inactive and TROY NFkB inh inactive.
Screening CCCCSc1ccc2nc(-c3ccc(C#N)cc3)cn2c1 returned KKLEB cytotox inactive, Peg3 promoter inactive, TWEAK-Fn14 inh inactive, CF NFkB inh inactive, HIF-2a inh inactive and TROY NFkB inh inactive.
CS(=O)(=O)c1ccc(S(=O)CC(=O)OCc2ccccc2)c([N+](=O)[O-])c1 (stereo not drawn) was read as KKLEB cytotox inactive, Peg3 promoter 110, TWEAK-Fn14 inh 90, CF NFkB inh 89, HIF-2a inh 91, TROY NFkB inh 56, HIF-2a conf 52 and HIF-1a cs 106.
For O=C(NC(=C(Cl)Cl)S(=O)(=O)c1ccc(Cl)cc1)c1ccccc1 the results were KKLEB cytotox inactive, Peg3 promoter 61, TWEAK-Fn14 inh 96, CF NFkB inh inactive, HIF-2a inh 62, TROY NFkB inh inactive, HIF-2a conf inactive and HIF-1a cs 103.
`Cc1cc(Cl)c(Cl)cc1S(=O)(=O)NCCCn1ccnc1` gave KKLEB cytotox inactive, Peg3 promoter inactive, TWEAK-Fn14 inh inactive, CF NFkB inh inactive, HIF-2a inh inactive and TROY NFkB inh inactive.
Screening Cc1ccc(C)c(OC2=NS(=O)(=O)c3ccccc32)c1 returned KKLEB cytotox inactive, Peg3 promoter inactive, TWEAK-Fn14 inh inactive, CF NFkB inh inactive, HIF-2a inh inactive and TROY NFkB inh inactive.
`O=C(Nc1cccc2ccccc12)c1ccc(F)cc1` gave KKLEB cytotox inactive, Peg3 promoter inactive, TWEAK-Fn14 inh inactive, CF NFkB inh inactive, HIF-2a inh inactive and TROY NFkB inh inactive.
`Cc1ccc(S(=O)(=O)CCc2nnc(NC(=O)CCl)s2)cc1C` gave KKLEB cytotox inactive, Peg3 promoter inactive, TWEAK-Fn14 inh inactive, CF NFkB inh inactive, HIF-2a inh inactive and TROY NFkB inh inactive.
CCOc1ccc(CCN2C(=O)C(=O)N([C@@H](Cc3ccccc3)CN3CCC[C@H]3CN3C(=O)C(=O)NC[C@@H]3Cc3ccccc3)C[C@@H]2CC(C)C)cc1 was read as TWEAK-Fn14 inh inactive, HIF-2a inh 48, TROY NFkB inh inactive, HIF-2a conf inactive and HIF-1a cs 103.
For CCCCCCCCNCCS(=O)(=O)NCCCCCCCC the results were KKLEB cytotox inactive, Peg3 promoter 95, TWEAK-Fn14 inh inactive, CF NFkB inh inactive, HIF-2a inh 51, TROY NFkB inh inactive, HIF-2a conf inactive and HIF-1a cs 106.
Screening CC(Sc1nc(N)cc(N)n1)C(=O)Nc1ccc(N2CCOCC2)cc1 (stereo not drawn) returned KKLEB cytotox inactive, Peg3 promoter inactive, TWEAK-Fn14 inh inactive, CF NFkB inh inactive, HIF-2a inh inactive and TROY NFkB inh inactive.
Cc1cccn2c(=O)c(/C=C(\C#N)C(N)=O)c(N3CCN(Cc4ccc5c(c4)OCO5)CC3)nc12 was read as KKLEB cytotox inactive, Peg3 promoter inactive, TWEAK-Fn14 inh inactive, CF NFkB inh inactive, HIF-2a inh inactive and TROY NFkB inh inactive.
Screening Cc1cccc(C2(c3cccc(C)c3)CC2C(=O)Nc2ccc([N+](=O)[O-])cc2O)c1 (stereo not drawn) returned KKLEB cytotox -61.6, Peg3 promoter 53.7, TWEAK-Fn14 inh 74.0, CF NFkB inh 58.4, HIF-2a inh inactive, TROY NFkB inh 59.9 and Mdm2-MdmX confirm 100.2.
Screening O=C(CN1C(=O)c2ccccc2S1(=O)=O)c1ccc(Cl)cc1Cl returned KKLEB cytotox inactive, Peg3 promoter inactive, TWEAK-Fn14 inh 104.6, CF NFkB inh inactive, HIF-2a inh 54.9, TROY NFkB inh 86.9, HIF-2a conf 82.4 and HIF-1a cs 89.8.
`CCCC(=O)OCCNc1cc(Sc2nc3ccccc3[nH]2)c2nonc2c1[N+](=O)[O-]` gave KKLEB cytotox -66, Peg3 promoter 109, TWEAK-Fn14 inh inactive, CF NFkB inh 92, HIF-2a inh 94, TROY NFkB inh inactive, Mdm2-MdmX confirm 103, HIF-2a conf 69 and HIF-1a cs 74.
`O=C(CSc1nc2c(sc3ccccc32)c(=O)n1CCCN1CCCC1)NCc1ccccc1` gave KKLEB cytotox inactive, Peg3 promoter inactive, TWEAK-Fn14 inh inactive, CF NFkB inh inactive, HIF-2a inh inactive and TROY NFkB inh inactive.
c1ccc2c(c1)CCN(c1ncnc3nc[nH]c13)C2 was read as KKLEB cytotox inactive, Peg3 promoter inactive, TWEAK-Fn14 inh inactive, CF NFkB inh inactive, HIF-2a inh inactive and TROY NFkB inh inactive.
